From PubChem BioAssay AID463173 (ICCB-Longwood Screening Facility, Harvard Medical School, 2010)
Out of some 52,000 compounds screened, about 4,300 (8.3%) were called active. Cut-off read from the data, not from the text of the source: active = survival mostly below about 52% (no sharp cut-off); inactive = mostly above about 56%. Only a selection was taken, and actives are over-represented in it overall.

Tested on: DeltatarO mutant
Assay: S. aureus survival, RN4220 and DeltatarO strains – OD600, teichoic acid synthesis inhibitors, primary screen (AID 463173)
Conditions: S. aureus RN4220 wild type/DeltatarO growth, OD600, 18 h, stronger effect = lower value, screened at 18.75 µg/mL (by protocol)

SMILES | survival
CCCCSc1nnc2n(-c3cccc(C)c3)c(=O)c3c4c(sc3n12)CCCC4 | 1% (active)
Cc1cc(Br)ccc1NC(=O)c1ccc(NS(=O)(=O)c2c(C)noc2C)cc1 | 59% (inactive)
CC(C)Sc1ncc(Cl)c(C(=O)Nc2ccc(S(=O)(=O)Nc3ncccn3)cc2)n1 | 50% (inactive)
Cc1ccc(S(=O)(=O)c2nc(-c3ccco3)oc2SCC(C)C)cc1 | 48% (active)
COc1ccc(-c2nc3scc(CCNS(=O)(=O)c4cccs4)n3n2)cc1 | 6% (active)
CCCN(CCC)CCCNC(=O)C1CCN(c2nc3ccc(CC)cc3s2)CC1 | 54% (inactive)
COc1ccccc1C1CC(=O)NC(C)=C1C(=O)OC1CCCCCC1 (configuration not stated) | 86% (inactive)
Cc1ccc2nc(NC(=O)CSc3nccn3Cc3ccc(F)cc3)sc2c1 | 99% (inactive)
O=C(CCC1N=C2c3ccccc3N=C(SCC(=O)Nc3ccc(F)cc3)N2C1=O)NCc1cccs1 (configuration not stated) | 87% (inactive)
COc1ccc(CCn2c(=O)c3cccnc3n(CC(=O)Nc3ccc(C)cc3C)c2=O)cc1OC | 78% (inactive)
CCOc1ccccc1NC(=O)c1ccc(F)c(S(=O)(=O)N2CCN(c3ccc(F)cc3)CC2)c1 | 76% (inactive)
COC(=O)c1cc2sccc2n1CC(=O)Nc1cc(Cl)ccc1OC | 99% (inactive)
CCC1CCCCN1CCCNC(=O)c1c(O)nc2cc(C)ccn2c1=O (configuration not stated) | 80% (inactive)
O=C(COc1ccc(Cl)cc1)Nc1nnc(S(=O)(=O)N2CCc3ccccc32)s1 | 6% (active)
COc1ccc(N2CCN(CC(O)COc3ccc(C(C)C)c(C)c3)CC2)cc1 (configuration not stated) | 66% (inactive)
Cc1c(C(=O)NCc2cccc(F)c2)oc2c1-c1[nH]ncc1CC2 | 71% (inactive)
COc1ccc(-c2nc3ccccc3s2)cc1NC(=O)c1cc2ccccc2o1 | 38% (active)
Cc1ccc(-c2noc(-c3ccccc3NC(=O)C3CC(=O)N(c4cccc(C)c4)C3)n2)cc1 (configuration not stated) | 66% (inactive)
Cc1nc(-n2nc(C)c(CCC(C)C)c2C)sc1C(=O)Nc1cccc(Cl)c1C | 56% (active)
CC(=O)N1CCC(N(Cc2ccco2)C(=O)Nc2ccc(C)c(Cl)c2)CC1 | 128% (inactive)
CCOc1ccc(CCNC(=O)CCn2c(=O)c3cccn3c3cccnc32)cc1 | 89% (inactive)
CCN(CC)c1ccc(NC(=O)Cn2cc3c(n2)CCCC3)c(C)c1 | 121% (inactive)
Cn1c(=O)n(C)c2cc(N3CCCCC3)c(NC(=O)Nc3ccc(Br)cc3)cc21 | 88% (inactive)

SMILES | survival
CCc1ccc2oc(C(=O)Nc3ccccc3OC)cc(=O)c2c1 | 49% (inactive)
Cn1c(=O)oc2cc(S(=O)(=O)NC(Cc3ccccc3)C(=O)Nc3ccc(F)c(Cl)c3)ccc21 (configuration not stated) | 83% (inactive)
CC(C)c1nn2c(=O)cc(COC(=O)c3ccc(NC(=O)COc4ccccc4)cc3)nc2s1 | 98% (inactive)
O=C(CSc1nc2nccnc2c(=O)n1CCc1c[nH]c2ccccc12)Nc1ccccc1 | 73% (inactive)
Cn1cc(C(=O)NCc2ccccc2)c(=O)c2cc(S(=O)(=O)N3CCCCCC3)ccc21 | 118% (inactive)
CCc1ccc(CNc2ncc(-c3cccc(OC)c3)n2C)cc1 | 8% (active)
CC(=O)c1ccc(N2CCN(C(=O)CCn3cnc4onc(-c5ccc(F)cc5)c4c3=O)CC2)cc1 | -5% (active)
COc1ccccc1NC(=O)CSc1nc2ccccc2c2nc(-c3ccccc3)nn12 | 90% (inactive)
O=C(Cn1c(CC(=O)N2CCCC2)nc2ccccc21)NCc1ccccc1 | 64% (active)
COc1cccc(C2=CC(c3cc(Br)ccc3F)n3nnnc3N2)c1 (configuration not stated) | -2% (active)
O=C(Nc1ccc(Cl)c(-c2nc3cc(Cl)ccc3o2)c1)c1cc2ccccc2o1 | 70% (inactive)
CCOC(=O)c1c(-c2ccccc2)oc2ccc(OCc3ccccc3Br)cc12 | 38% (active)
CCOC(=O)C1CCCN(C(=O)c2ccc3c(c2)N(Cc2ccc(Cl)cc2)C(=O)c2ccccc2S3=O)C1 (configuration not stated) | 60% (inactive)
CC(CCc1ccccc1)NC(=O)CSc1n[nH]c(-c2ccc(F)cc2)n1 (configuration not stated) | 126% (inactive)
Nc1cc(=O)[nH]c(=S)n1-c1ccccc1 | 99% (inactive)
Cc1ccc(NC(=O)c2c(C)cc(C)nc2SCC(=O)Nc2ccc(Br)cc2)cc1 | 40% (active)
CC(NC(=O)c1cccc(NC(=O)c2nsc3ccccc23)c1)c1ccccc1 (configuration not stated) | 115% (inactive)
COc1ccc(CNC(=O)c2ccc(Cn3c(=O)c4cccn4c4cccnc43)cc2)c(OC)c1 | 58% (active)
CCOC(=O)c1cnc(NCc2ccc(Cl)cc2)c2ccccc12 | 91% (inactive)
COC(=O)c1c(NC(=O)COc2ccc(Cl)cc2)sc(C)c1C | 67% (inactive)
CCc1cccc(CC)c1NC(=O)c1ccc2c(c1)CCN2S(=O)(=O)c1ccccc1 | 60% (inactive)
COc1ccccc1CNC(=O)C1CCCN(C(=O)c2cnn(-c3ccc(F)cc3)c2-n2cccc2)C1 (configuration not stated) | 76% (inactive)
O=c1[nH]c2ccc(N=Cc3ccccc3C(F)(F)F)cc2[nH]1 | 71% (active)

SMILES | survival
O=C(Nc1ccc(Cl)c(-c2nc3ccccc3o2)c1)c1ccc(-c2cccc([N+](=O)[O-])c2)o1 | 37% (active)
Cc1ccc(C)c(NC(=O)c2cnc(N3CCCC3)nc2C)c1 | 94% (inactive)
Cc1ccc(NC(=O)/C(C#N)=C\c2ccc(Cl)cc2Cl)cc1C | 29% (active)
CC(CNC(=O)c1ccc(CSc2nc3ccncc3n2Cc2ccccc2)cc1)c1ccccc1 (configuration not stated) | 78% (inactive)
O=C(Nc1ccc2oc(-c3ccccc3F)nc2c1)c1ccccc1Cl | 49% (active)
Cc1csc2nc(COC(=O)c3cccc(NC(=O)COc4ccc(Cl)cc4)c3)cc(=O)n12 | 94% (inactive)
CN1CCN(c2ncc3c(n2)CCN(Cc2ccccc2Cl)C3)CC1 | 79% (inactive)
CCOc1ccc(CNC(=O)CCc2c(C)nn(-c3ccc(N4CCOCC4)nn3)c2C)cc1 | 72% (inactive)
CCc1ccc(NCc2cccn2-c2nnc(N3CCCCCC3)s2)cc1 | -6% (active)
COC(=O)COc1ccc(C2C(C(=O)OC)=C(C)NC3=C2C(=O)c2ccccc23)cc1OC (configuration not stated) | 29% (active)
CC(=O)Nc1nonc1-c1nnc(SCC(=O)Nc2cccc(C)c2C)n1-c1ccccc1 | 61% (inactive)
COc1ccc(-c2nc3sc(CCNS(=O)(=O)c4ccccc4)c(C)n3n2)cc1 | 64% (inactive)
CCOc1ccccc1NC(=O)c1ccc(C(=O)Nc2ccccc2OCC)cc1 | 83% (inactive)
CN(C)CCCN(C(=O)c1ccc2c(c1)OCCO2)c1nc2ccccc2s1 | 94% (inactive)
CCOC(=O)c1c(NC(=O)/C=C/c2ccc(OCC)c(OC)c2)sc2c1CCC2 | 56% (inactive)
O=c1oc2ccccc2cc1-c1cn2cc(Cc3cc(Cl)ccc3Cl)sc2n1 | 52% (active)
COc1ccccc1CNC(=O)C1CCCN(S(=O)(=O)c2ccc3c(c2)CCCN3C(C)=O)C1 (configuration not stated) | 52% (active)
Cc1ccc(-c2nn3c(=O)cc(CN4CCN(C(=O)/C=C/c5ccccc5)CC4)nc3s2)cc1 | 68% (inactive)
O=C(Nc1ccc(Cl)cc1)N1CCC(c2ccccc2)C1 (configuration not stated) | 67% (inactive)
CCCCc1nn2c(=O)cc(COC(=O)c3ccc(NC(=O)C4CCCCC4)cc3)nc2s1 | 91% (inactive)
CCn1c(C(=O)Nc2cc(C)cc(C)c2)cc2sc(Cl)cc21 | 109% (inactive)
Cn1cnc(S(=O)(=O)N2CCC(C(=O)N3CCN(c4ccccc4F)CC3)CC2)c1 | 75% (inactive)
COc1ccc(NC(=O)CSc2nc3c(oc4ccccc43)c(=O)n2-c2ccccc2)cc1OC | 63% (inactive)

SMILES | survival
COc1ccc2sc(N(Cc3cccnc3)C(=O)c3cccs3)nc2c1 | 76% (inactive)
O=C(O)CCc1ccco1 | 98% (inactive)
CN1C(=O)c2ccccc2Sc2ccc(NC(=O)COc3ccc(F)cc3)cc21 | 87% (inactive)
CCCCNc1sc(S(=O)(=O)CCC)nc1S(=O)(=O)c1ccc(C)cc1 | 86% (inactive)
O=C(Nc1ccc(F)cc1)C1CCN(c2nc3ccccc3nc2C(F)(F)F)CC1 | 118% (inactive)
COC(=O)c1c(NC(=O)CCCOc2ccc(C)cc2)sc2c1C(C(=O)OC)CC2 (configuration not stated) | 44% (inactive)
COc1ccc(C)cc1Nc1c2c(nc3nc(-c4cccs4)nn13)CCCC2 | 91% (inactive)
Cc1cccc(-c2nc3c(cnn3-c3ccccc3)c(=O)n2-c2ccc(Br)cc2)c1 | 139% (inactive)
COc1ccc(OC)c(CNc2nc3ccc(C)cc3n3nnnc23)c1 | 88% (inactive)
Cc1c(C(=O)Nc2cc(F)ccc2F)sc2nc(-c3ccc(F)cc3)cn12 | 107% (inactive)
CCOc1ccc(C2C(=O)N(C3CCCCCC3)CC(=O)N2Cc2ccc(C)cc2)cc1OC (configuration not stated) | 96% (inactive)
COc1ccccc1OCc1nc(C#N)c(NCc2ccc(C)cc2)o1 | 83% (inactive)
O=C(Nc1c(C(=O)N2CCN(c3ccccc3F)CC2)oc2ccccc12)c1ccccc1F | 75% (inactive)
Cc1ccccc1S(=O)Cc1ccc(C(=O)NCc2ccccc2Cl)o1 (configuration not stated) | 73% (inactive)
COc1ccc(OC)c(NC(=O)C2CCN(S(=O)(=O)c3ccc(C)cc3)CC2)c1 | 50% (inactive)
CCc1ccc(-c2nc(SCC(=O)NCC3CCCO3)c(-c3ccc(C)cc3)[nH]2)cc1 (configuration not stated) | 103% (inactive)
COc1cccc(CNC(=O)Cn2c(=O)oc3cc(S(=O)(=O)N4CCCC4)ccc32)c1 | 122% (inactive)
c1ccc(CNc2nc3c(-c4ccccc4)nnn3c3ccccc23)cc1 | 75% (inactive)
CCn1c(=O)c2cc(C(=O)NCCCOC)sc2c2ccccc21 | 103% (inactive)
CCC(CC)C(=O)Nc1ccccc1C(=O)OCc1cc(=O)n2nc(C3CCCCC3)sc2n1 | 92% (inactive)
Cc1ccc2nc(N3CCN(c4ccccc4F)CC3)c3nnnn3c2c1 | 87% (inactive)
Cc1ccc(NC(=O)CN(C)S(=O)(=O)c2ccc3c(c2)CCC(=O)N3)c(C)c1 | 85% (inactive)
Cc1c(Cl)cccc1NC(=O)CCS(=O)(=O)c1cccc2nsnc12 | 78% (inactive)
